# Measured values published in PubChem BioAssay AID504444 (National Center for Advancing Translational Sciences (NCATS), 2011).
# Out of some 360,000 compounds screened, about 7,500 (2.1%) were called active. Another 20% or so got no clear call; they are omitted. The list comes from a sample in which actives are over-represented; it also holds similar structures and randomly drawn compounds. Unmarked numbers belong to inactive results. The call rests on the fitted dose curve; in most records, active means well fitted inhibition curve with a large enough effect; inconclusive means small, poorly fitted or top-dose-only effect, or effect the other way; inactive means flat fitted curve, though single readings scatter.
# Experiment: Nrf2 qHTS screen for inhibitors; further: nearly all actives have a fitted effect of over 60% in size
# Settings: A549 ARE-Fluc reporter, luciferase luminescence, 18-24 h; series mostly up to 46 µM; activity change, negative = inhibition: at the top concentration
# How it was run: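 A549 ARE_Fluc cells (5000/well, 5% FBS OPTI-MEM) pre-incubated 2 h, then treated with compounds 18-24 h at 37C/5% CO2 in concentration-response. CellTiter-Fluor viability read first; BugLite luciferase luminescence after 15 min at room temperature gives Nrf2 activity.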
# On the % scale 0 is the no-effect control and ±100 the full control effect; potency means the concentration at half of the fitted maximal effect.
SMILES,"activity change, negative = inhibition",Potency
O=[N+]([O-])c1ccccc1/C=C/CN1CCCC(CO)C1 (configuration not stated),-4.92%,
COc1ccc2[nH]c3c(c2c1)CCN1C(=O)C(CC(=O)NCCCN(C)C)C[C@H](C(=O)N2CCOCC2)[C@@]31CCC1CCCC1 (some centres not stated),13.5%,
Cc1ccccc1NC(=O)Cn1c(=O)n(CC2CCC(C(=O)NCCc3ccccc3)CC2)c(=O)c2ccccc21 (configuration not stated),5.11%,
CC1CCCCC1NC(=O)/C(C#N)=C/C=C/c1ccccc1[N+](=O)[O-] (configuration not stated),,16.4 µM (active)
CCOC(=O)C1=C(C)NC(=S)NC1c1cccs1 (configuration not stated),7.07%,
CCOC(=O)C/C(C)=N\Nc1ccc([N+](=O)[O-])cc1[N+](=O)[O-],-12.2%,
CC1Sc2ccc(S(=O)(=O)CCC(=O)NCc3ccccc3Cl)cc2NC1=O (configuration not stated),-8.63%,
Nc1c(C(=O)NCc2ccccc2)sc2nc3c(cc12)C(=O)CCC3,9.66%,
COc1ccc(COC(=O)c2ccc(Cl)c(S(=O)(=O)N3CCOCC3)c2)cc1F,-8.75%,
CCOc1ccc2nc(NC(=O)c3cc([N+](=O)[O-])ccc3N3CCOCC3)sc2c1,-23.6%,
COc1ccc(S(=O)(=O)Nc2cccc3c2O[C@H](CN(C)S(=O)(=O)c2ccc(OC)cc2)[C@@H](C)CN([C@H](C)CO)C3=O)cc1,-25%,
CC(=O)c1cccc(Nc2ccc3cc(S(=O)(=O)N4CCC(C)CC4)ccc3n2)c1,,20.6 µM (active)
COc1ccc(CSc2nnnn2-c2ccc(O)cc2)cc1F,,14.6 µM (active)
Cc1ccc(-c2nc(=N)sn2Cc2ccccc2)cc1,21.2%,
Cc1ccc(C(=O)c2ccc(N3CCN(C)CC3)c([N+](=O)[O-])c2)cc1,-7.25%,
CC1=NN(c2ccccc2)C(=O)C1C(=O)c1ccc([N+](=O)[O-])cc1 (configuration not stated),,25.9 µM (active)
CC(C)(C)c1cc(C(=O)N/N=C/c2ccc([N+](=O)[O-])s2)n[nH]1,,20.6 µM (active)
CCn1c2ccccc2c2nnc(N3CCN(c4cc(C)ccc4C)CC3)nc21,,20.6 µM (active)
Cc1ccc(NC(=O)CN(C)C(=O)c2cccc(S(=O)(=O)N3CCCC3)c2)cc1,0.0961%,
O=C(NCCCN1CCOCC1)c1ccc(N2CCCC2)c([N+](=O)[O-])c1,-6.15%,
CCOC(=O)c1ccc(N2C(=O)c3n[nH]c(-c4ccco4)c3C2c2ccc(O)cc2)cc1 (configuration not stated),-16.7%,

SMILES,"activity change, negative = inhibition",Potency
COc1ccc(CCNC(=O)c2ccccc2-c2ccccc2C(=O)O)cc1OC,-2.44%,
NS(=O)(=O)c1ccc(CCNC(=O)NC2CCCCC2)cc1,2.98%,
CC(C)(C)OC(=O)C[C@@H]1C/C=C\C[C@H](CC(=O)N[C@@H](CO)Cc2ccccc2)C(=O)N[C@H](Cc2ccccc2)COC1=O,1.6%,
CCC(=O)N1CCc2cc(S(=O)(=O)NC(Cc3ccccc3)C(=O)NCc3ccccc3)ccc21 (configuration not stated),-2.93%,
O=C(CN1CCN(C2CCS(=O)(=O)C2)CC1)N1N=C(c2ccc(Cl)cc2)CC1c1ccco1 (configuration not stated),-19.2%,
Cc1nc(N2CCN(c3ccccn3)CC2)c2c(C)c(C(=O)Nc3ccc(F)c(Cl)c3)sc2n1,,16.4 µM (active)
O=C(Nc1ccc(Cl)cc1)Nc1ccc(C(=O)N2CCOCC2)cc1,-6.09%,
Cc1ccccc1-n1c(SCC(=O)NCc2cccs2)nnc1-c1ccncc1,18.3%,
O=C(Nc1ccncc1)c1c(F)cccc1F,,9.2 µM (active)
Cn1c(=O)c2c(-c3ccccc3Br)n(Cc3ccccc3)cc2n(C)c1=O,-16.6%,
CC(Nc1ccc([N+](=O)[O-])cc1[N+](=O)[O-])c1ccccc1 (configuration not stated),-22.7%,
Cc1ccc(S(=O)(=O)N2CCCC(C(=O)N3CCN(C)CC3)C2)cc1 (configuration not stated),-14.6%,
CC1C=CCC2C(=O)N(c3cccc(C(=O)N4CCCCCC4)c3)C(=O)C12 (configuration not stated),10.5%,
COc1cc(C(=O)NCC(c2ccco2)N2CCCC2)ccc1OCc1ccccc1 (configuration not stated),7.02%,
C[C@]12CCC(=O)C=C1C=CC1C2CC[C@@]2(C)C1CC[C@@]21CCC(=O)O1 (some centres not stated),-16.2%,
CCOC(=O)c1cc(NC(=O)c2ccc(F)cc2)c(=O)n2c1oc1ccccc12,-17.2%,
CCn1c(CN2CCC(C)CC2)nc2cc(NC(=O)c3ccccc3[N+](=O)[O-])ccc21,-4.26%,
CCOc1ccc(N(CC(=O)NC2CCCCCC2)S(=O)(=O)c2c(C)[nH]c(=O)[nH]c2=O)cc1,-13.3%,
CCn1cc(C(=O)NCc2ccc(C)cc2)c(=O)c2cc(S(=O)(=O)N3CCc4ccccc4C3)ccc21,5.14%,
Cc1ccccc1C(=O)N(Cc1ccc(N(C)C)cc1)CC1CCCO1 (configuration not stated),-10.2%,
Cc1ccc(NC2=C(c3ccc(C(F)(F)F)cc3)C(=O)c3ccccc32)cc1F,-20.5%,

SMILES,"activity change, negative = inhibition",Potency
COc1ccc(C(=O)Oc2cc(/C=N/NS(=O)(=O)c3ccc(C)cc3)ccc2OC)cc1,,16.4 µM (active)
CCOc1ccc2[nH]c3nc(SCC(=O)NC4CCCC4)nnc3c2c1,3.92%,
CC1=CC(C)(C)N(C(=O)CSc2nccn2C)c2cc(C)ccc21,0.891%,
O=c1ccn(Cc2ccccc2Cl)cc1,3.6%,
CC(=O)Nc1ccc(NC(=O)C2CCCN(S(=O)(=O)c3ccc4c(c3)CCCC(=O)N4)C2)cc1 (configuration not stated),29.4%,
CCCCCc1ccc(-c2ccc(OCC)cc2)nc1,,0.366 µM (active)
O=C(CN1CCN(C(=S)NC2CCCC2)CC1)Nc1ccc(Oc2ccccc2)cc1,,16.4 µM (active)
CCOC(=O)C1CCN(C(=O)CSc2c3c(nc4ccc(Cl)cc24)CCCC3)CC1,-0.463%,
Cc1c(Cl)cccc1NC(=O)CCS(=O)(=O)c1ccc2c(c1)oc(=O)n2C,-4.02%,
Cc1cccc(CSc2nc3ccncc3n2CC(=O)N(C)C2CCCCC2)c1,2.61%,
Cc1ccccc1C(=O)OC1OC(=O)C(Cl)=C1Nc1ccccc1 (configuration not stated),,8.2 µM (active)
COc1ccc(CC(=O)Nc2ccc3c(c2)CCC3)cc1S(=O)(=O)N1CCOCC1,-17%,
O=C(CCn1ccc2cc(S(=O)(=O)N3CCCC3)ccc21)NCc1cccc(Cl)c1,-6.98%,
CC(C)(C)OC(=O)N(Cc1ccccc1)Cc1ccc(OCc2cccc(NC(=O)c3ccccc3)c2)cc1,-19.1%,
Oc1ccc(-n2nnnc2SCc2c(F)cccc2Cl)cc1,2.72%,
Cc1cccc(NC(=S)N2CCC(C(=O)c3ccc(F)cc3)CC2)c1,9.61%,
COc1ccc(C2=Nn3c(nnc3-c3ccccc3OC)SC2)cc1OC1CCCC1,,16.4 µM (active)
O=S(=O)(Nc1ccc2ccccc2c1)N1CCCCC1,21.5%,
Cc1ccc(NS(=O)(=O)c2cc3c(cc2Br)NC(=O)CO3)cc1C,-16.4%,
CC[C@]12c3[nH]c4cc(CCC(=O)N(C)C)ccc4c3CCN1C(=O)[C@@H](CC(=O)NCC13CC4CC(CC(C4)C1)C3)C[C@@H]2C(=O)N1CCN(C(=O)C2CC2)CC1,-6.58%,
